Source: PubChem BioAssay AID372 (MTDP, 2006)
The campaign covered roughly 100,000 compounds. About 770 (0.77%) were called active. The entries come from a sample that favours actives as a whole. Values without a mark were called inactive. Rule as the data show it: active = inhibition above about 50%; inactive = the rest.

Molecular target: Gag-Pol polyprotein (Human immunodeficiency virus type 1 group M subtype B (isolate HXB2)) (UniProt P04585)
Test: RNase H inhibition, HIV 1 Gag Pol polyprotein, FRET biochemical assay, screening (AID 372)
Details: HIV-1 RT RNase H, FRET RNA/DNA substrate fluorescence; at 10 µM; active compounds read high

Structure (SMILES)	inhibition
CCOc1ccc(NC(=S)NC(=O)/C=C/c2ccc(C)cc2)c([N+](=O)[O-])c1	21%
Cc1ccc(C(=O)NC(=S)Nc2ccc3oc(-c4ccc(Cl)cc4)nc3c2)cc1C	8%
CCCC1CCC(c2ccc(OCC)cc2)=CC1=O (configuration not stated)	8%
CNC(=S)N/N=C/c1cccc(OCc2ccccc2F)c1	52% (active)
CCCC1CCc2c(sc(N)c2C#N)C1 (configuration not stated)	39%
Cn1cc(/C=C2/SC(=O)N(c3ccccc3)C2=O)c2ccccc21	12%
N#CC1=C(N)Oc2c(ccc3ccccc23)C1c1ccccc1Cl (configuration not stated)	29%
COC(=O)C1=C(C)N(Cc2cccnc2)C(=O)/C1=C\c1ccc(Br)cc1	14%
Cc1cccc(C(=O)NCC(O)c2ccccc2)c1 (configuration not stated)	11%
CC1CCN(C(=O)c2ccc(N(C)S(=O)(=O)c3ccccc3)cc2)CC1	51% (active)
CC(=O)Nc1ccc2nn(-c3ccc(F)cc3)nc2c1	4%
CCOc1ccc(N2C(=O)NC(=O)/C(=C/c3cccc4ccccc34)C2=O)cc1	73% (active)
Cc1ccc(C(=O)O)cc1-n1c(C)ccc1C	19%
COc1ccc(CNC(=O)CSc2nc3ccccc3[nH]2)cc1	3%
COc1ccccc1CC(=O)Nc1ccc(C)c(Cl)c1	5%
COc1cccc(-c2csc(/C(C#N)=C\Nc3cc(OC)c(Cl)cc3OC)n2)c1	16%
Cc1nonc1-c1cn2cc(Cl)ccc2n1	8%
Cc1ccc(C)n1-c1ccc(C(=O)O)c(Cl)c1	16%
CCN(CC)S(=O)(=O)c1ccc(-c2ccc(S(=O)(=O)N(CC)CC)cc2)cc1	11%
O=C(Oc1ccc2oc(=O)sc2c1)c1ccccc1	6%
Oc1ccc(-c2nc(-c3ccccc3)c(-c3cccs3)[nH]2)cc1O	63% (active)
COc1ccccc1C(=S)N1CCOCC1	70% (active)
COc1ccccc1NC(=O)CCN1C(=O)/C(=C/c2ccc(C)cc2)SC1=S	11%
COc1cc(/C=C(\C#N)C(=O)Nc2ccc(F)cc2)c([N+](=O)[O-])cc1OC	3%
COc1cc(OC)c(/C=C2\C(=O)NC(=S)N(c3cccc(Cl)c3)C2=O)cc1Br	9%
O=C(c1ccccc1)c1ccc2[nH]c(=O)[nH]c2c1	0%
O=C1NC(=S)N/C1=C/c1ccc(-c2ccc([N+](=O)[O-])cc2Cl)o1	5%
